Screening results as filed in PubChem BioAssay.
HIF-2a inh: inhibitors of HIF-2a; inhibition, % at 18.8 µM; 360,000 compounds, 0.72% hits; 786-0 RCC cells HIF-2a reporter, luciferase luminescence, overnight;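 active = inhibition of the luminescence signal of 40% or more relative to plate controls, in a single-dose primary screen at 18.75 µM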
Shn3 3UTR inh: Schnurri-3 reporter inhibition in Clone20 osteoblasts. Clone20 osteoblast Shn3 3'UTR firefly luciferase, 24 h. 360,000 compounds, 0.52% hits. AID 588674. inhibition, % at 12.5 µM;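 active = mean inhibition of at least 75% with every replicate also reaching 75%; inconclusive = mean inhibition at least 75% but some replicate below; inactive = mean inhibition below 75%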
Peg3 promoter: reduces Peg3 promoter-driven luciferase expression in HeLa. HeLa PEG-Prom luciferase reporter, luminescence, overnight. inhibition, % at 20 µM. 360,000 compounds, 1.7% hits;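 active = inhibition of at least 50% at 20 µM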
CF NFkB inh: blocks PAF-induced NF-kB reporter in cystic fibrosis cells; AID 588850; inhibition, % at 5 µM; KKLEB NF-kB-GFP reporter, GFP fluorescence overnight; 360,000 compounds, 0.86% hits;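 active = at least 50% inhibition at 5 µM, scaled per plate between neutral and stimulator controls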;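 also: PAF is a Pseudomonas aeruginosa culture filtrate used as stimulus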
KKLEB tox: CF airway cell cytotoxicity counter-screen. KKLEB CF airway cells viability, ATPlite luminescence, overnight; hits give low values; cells stimulated with P. aeruginosa culture filtrate. activity change (cytotoxicity), % at 5 µM. 360,000 compounds, 0.36% hits. AID 602141;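 active = corrected activity change at or below -50% at 5 µM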
MITF TRPM1 inh: MITF TRPM1 promoter inhibition in SK-MEL-5 cells; SK-MEL-5 TRPM1 promoter luciferase, 24 h; inhibition, % at 12.5 µM; 330,000 compounds, 0.83% hits; AID 488899;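 active = mean inhibition across replicates of 60% or more, whatever share of single replicates reaches that level; inconclusive = some that reach 60%, reason not given; inactive = mean inhibition across replicates below 60%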
A number is an active result; - = inactive; ? = inconclusive; . = not tested or not shown. The list is not random: actives were taken first. Their share in the collection is about 2.8%.

SMILES	HIF-2a inh	Shn3 3UTR inh	Peg3 promoter	CF NFkB inh	KKLEB tox	MITF TRPM1 inh
O=C(C[C@H]1C/C=C\C[C@H](NC(=O)OCC2c3ccccc3-c3ccccc32)C(=O)O[C@H](c2ccccc2)CNC1=O)N[C@H](CO)Cc1ccccc1	-	-	87	86	-96	-
C[C@H]1COC(=O)[C@H](NC(=O)OCC2c3ccccc3-c3ccccc32)C/C=C\C[C@H](CC(=O)N(CCO)Cc2ccccc2)C(=O)N1	-	?	-	-	-	-
C=CCN1C(=O)c2ccc(C(=O)N(CC)CC(=O)Nc3c(F)cccc3F)cc2C1=O	-	-	-	-	-	-
CCN1CCN(C2=C(NS(=O)(=O)c3ccc(C)cc3)C(=O)c3ccccc3C2=O)CC1	-	-	-	-	-	70
Cc1ccc(O)c(C(=O)c2coc(=N)c(C(=O)NC(C)C)c2)c1	-	-	-	-	-	-
NNC(=O)c1cccc(COc2ccccc2Br)c1	-	-	-	-	-	-
CC1CC(C)(C)CC2(C1)NC(=O)N(CC(=O)N1CCN(Cc3ccc(C#N)cc3)CC1)C2=O (stereo not drawn)	-	85.8	-	-	-	-
Cc1ccc(-c2nn(CC(=O)NCc3cc(-c4nn(C)c(=O)c5ccccc45)ccc3C)c(=O)c3ccccc23)cc1	-	-	70	-	-	82
O=[N+]([O-])c1ccc(N/N=C/c2sc(N3CCOCC3)nc2-c2ccccc2)c(S(=O)(=O)Nc2ccccc2Cl)c1	-	87	68	-	-	65
CC(=O)Nc1ccc(N(C(=O)CNC(=O)c2cccs2)C(C(=O)NCC2CCCO2)c2ccccc2)cc1 (stereo not drawn)	-	-	-	-	-	-
Cc1ccccc1/C=N/N1CCN(c2ccccc2)CC1	-	-	-	-	-	-
Brc1ccccc1OCCNCc1ccccc1	-	-	-	-	-	-
O=C(NNC(=O)C12CC3CC(CC(C3)C1)C2)c1ccccn1	-	-	60	-	-	-
C#CCOCCOCCOCCNc1nc(N2CCN(C(=O)CCCCCCCCCCNC(=O)[C@H](CCCCN)n3cc(CCO)nn3)CC2)nc(N2CCN(C(=O)CCCCCCCCCCNC(=O)[C@H](CCCN=C(N)N)n3cc(C[C@@H](C)CC)nn3)CC2)n1	-	-	-	-	-	77.1
CN(C)CCNC(=O)c1cccc(-c2cnc3c(NC=O)cc(-c4cccc(F)c4)cn23)c1	-	-	-	-	-	.
CC1(C)OC2CC3C4CC=C5CC(O)CCC5(C)C4CCC3(C)C2(C(=O)CO)O1 (stereo not drawn)	-	-	-	-	-	-
CC(=O)NC(c1cccs1)c1cc(F)c2cccnc2c1O (stereo not drawn)	-	-	-	-	-	-
CC[C@H](C)[C@@H]1OC(=O)[C@@H](C)[C@@H](CC)NC(=O)[C@H](C)N(C)C(=O)C(C)(C)C(=O)C(C)NC(=O)[C@H](Cc2ccccc2)N(C)C(=O)[C@H](C(C)C)N(C)C(=O)CNC(=O)[C@H](CC(C)C)N(C)C(=O)CNC1=O (stereo partly drawn)	-	-	87.2	90.6	-96.6	.
COc1ccc(C(C(=O)NC2CCCCC2)N(C(=O)CCl)c2cccc(Cl)c2)cc1 (stereo not drawn)	-	92	102	100	-76	88
CSCc1c(C(=O)NCCc2ccccn2)oc2ccccc12	-	-	-	-	-	-
CC(=O)Nc1ccc(S(=O)(=O)NC2=C(N3CCN(C)CC3)C(=O)c3ccccc3C2=O)cc1	-	-	-	-	-	83
CCC1(CCC(C)C)SC(N)=NC1=O (stereo not drawn)	-	-	-	-	-	-
Cc1ccc(C(NC(=O)C2CCCCC2)c2c(O)ccc3ccccc23)cc1 (stereo not drawn)	-	-	54	-	-	-
COc1ccc(C(=O)N2CCN(c3ncnc4c(-c5ccccc5)nsc34)CC2)cc1	-	-	-	-	-	-
Cc1cc(C(C)(C)C)cc(C)c1Cn1c2[n+](c3ccc(C(F)(F)F)cc31)CCCCC2	-	-	56	-	-	84
SMILES	HIF-2a inh	Shn3 3UTR inh	Peg3 promoter	CF NFkB inh	KKLEB tox	MITF TRPM1 inh
Cc1sc2ncnc(N3CCN(CCOc4ccc(Cl)cc4)CC3)c2c1C	-	85	-	-	-	-
O=C(NCc1ccccc1)C(C1CC1)n1c(-c2cccs2)nc2ccccc21 (stereo not drawn)	-	.	.	.	.	.
Cc1ccc(-c2nc(N/N=C/c3cccnc3)c3ccccc3n2)cc1	-	-	-	-	-71.3	-
FC(F)(F)c1cccc(Cn2c3[n+](c4ccc(C(F)(F)F)cc42)CCCCC3)c1	-	-	-	-	-	-
Cc1ccccc1C(=O)Nc1c(C(=O)N(CCN(C)C)Cc2ccco2)oc2ccccc12	-	-	-	-	-	-
CCOC(=O)C1(Cc2cccc(Cl)c2)CCCN(C(=O)CN2C(=O)CSC2=O)C1 (stereo not drawn)	-	-	-	-	-	-
Cc1ccc(-c2cn(-c3ccc(OC(F)F)cc3)c3[n+]2CCCCC3)cc1	-	88	-	-	-	-
COc1ccccc1N1CCN(Cc2cc(Br)c(O)c3ncccc23)CC1	-	-	-	-	-	70.8
CCc1ccc(C2C(C#N)=C(N)Oc3cc(N)ccc32)cc1 (stereo not drawn)	-	-	50.4	-	-	-
CCN1CCN(c2ccc(Nc3ccnc4ccccc34)cc2)CC1	-	-	61	-	-	64
CC1CCN(C(=O)CCN2C(=O)/C(=C/c3cccs3)SC2=S)CC1	-	-	94	-	-	-
O=C(Nc1cccc([N+](=O)[O-])c1)c1ccc([N+](=O)[O-])o1	-	-	-	70	-	.
CC(=O)C1CCC2C3CCC4=CC(=O)CCC4(C)C3(F)C(O)CC12C (stereo not drawn)	-	-	-	61	-	-
CCC(C)n1c(=S)[nH]c2c(sc3ccc([N+](=O)[O-])cc32)c1=O (stereo not drawn)	-	-	-	54	-	-
CCCNc1nc(N)nc(-c2cc(Cl)ccc2OC)n1	-	-	-	-	-	-
CCN(CC)c1ccc(C(NC(=O)C(C)C)c2ccc3cccnc3c2O)cc1 (stereo not drawn)	-	-	-	-	-	.
COc1ccc(NC(=O)c2sc3nc(C)nc(N4CCN(c5ccccn5)CC4)c3c2C)cc1Cl	-	-	-	-	-	-
COCCNc1nc(NCc2ccc(NC(C)=O)cc2)c2sc(-c3ccccc3)cc2n1	-	-	-	-	-54	.
Cn1cc(/C=N/NC(N)=S)c2ccccc21	-	-	-	-	-	-
CC(=O)NC(C)c1cc(Cl)c2cccnc2c1O (stereo not drawn)	-	-	-	-	-	-
COc1ccc(/C=N/NC(=O)c2ccc3ccccc3c2)cc1OS(=O)(=O)c1ccc(NC(C)=O)cc1	-	-	62	61	-	-
CN(C)CCCN(C(=O)c1ccc2c(c1)OCCO2)c1nc2ccc(Cl)cc2s1	-	-	-	-	-	-
c1ccc2c(c1)[nH]c1c(N3CCC4(CC3)OCCO4)ncnc12	-	-	-	-	-	-
CCOC(=O)c1c(C)sc2c1N(C(=O)CCl)c1cc(Cl)ccc1S2	91.5	-	86.8	68.8	-76.0	82.1
Cc1c(N=O)c(-c2ccccc2)n(O)[n+]1[O-]	-	-	-	-	-	.
N#Cc1c(NCCN)nc(-c2ccccc2)c2c1CCCC2	-	-	67	-	-	-
